rCAG binder – molecules binding r(CAG) RNA repeats | r(CAG) RNA repeat, TO-PRO-1 dye displacement fluorescence | inhibition, % at 3 µM | hit rate 1.3% among 370,000 | AID 651821;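 active = inhibition above the plate cutoff, the mean of all test compounds on that plate plus 3 SD, cut at about 35% in these data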;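 also: 0% = DMSO alone and 100% = 100 µM mitoxantrone as full dye displacement; higher means more dye released from RNA so lower well fluorescence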
PHOSPHO1 inh – inhibitors of human PHOSPHO1 phosphatase | recombinant PHOSPHO1, absorbance phosphatase assay | inhibition, % at 13.3 µM | hit rate 1.1% among 290,000 | AID 1565; in the data active = inhibition above about 60%
Target sequence (Q8TCT1 whole entry, looked up): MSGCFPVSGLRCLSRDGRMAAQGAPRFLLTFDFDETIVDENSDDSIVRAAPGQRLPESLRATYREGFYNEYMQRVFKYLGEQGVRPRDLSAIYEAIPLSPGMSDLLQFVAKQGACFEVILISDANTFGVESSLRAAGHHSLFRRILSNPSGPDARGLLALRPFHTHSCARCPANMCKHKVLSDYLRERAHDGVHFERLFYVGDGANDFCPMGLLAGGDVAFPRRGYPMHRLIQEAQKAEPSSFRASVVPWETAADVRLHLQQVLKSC
aDG glyco act – alpha-DG glycosylation activation; Pro5-aDG cells, alpha-DG glycosylation AlphaScreen (IIH6); 0% Pro5, 100% B10-LARGE cell signal; activation, % at 10 µM; hit rate 0.22% among 360,000;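 active = activation of at least 8% versus controls, or a plate z-score of at least 8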;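 also: Pro5 are CHO cells carrying HIG-tagged alpha-DG that lacks glycosylation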
A3A deaminase – blocks human APOBEC3A ssDNA deamination; inhibition, % at 20 µM; P31941; hit rate 0.41% among 330,000; recombinant A3A, FAM/TAMRA ssDNA deamination fluorescence; AID 493011;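 active = at least 40% inhibition at 20 µM here, with at most 30% in a related deaminase screen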;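 also: plate controls were A3A with DMSO for no effect and wells lacking A3A enzyme for full effect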
Target sequence (P31941 whole entry, looked up): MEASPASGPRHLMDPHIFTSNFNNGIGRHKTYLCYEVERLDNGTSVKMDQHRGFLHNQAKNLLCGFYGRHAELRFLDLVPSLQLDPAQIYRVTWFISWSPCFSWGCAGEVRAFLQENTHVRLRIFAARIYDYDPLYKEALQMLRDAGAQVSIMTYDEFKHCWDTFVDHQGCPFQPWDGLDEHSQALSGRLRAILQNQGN
ALR H2O2 inh – human ALR oxidase inhibition via reduced H2O2; P55789; purified ALR, DTT oxidation, H2O2 HRP-luminol luminescence; AID 485317; hit rate 3.8% among 290,000; inhibition, % (test concentration not listed);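 active = mean replicate inhibition above about 79%, with every replicate also reaching it, limit read from the data; inconclusive = only one of the two criteria met; inactive = mean below limit and not every replicate reaching it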
APOBEC3G inh – APOBEC3G (human) deaminase inhibition; AID 493012; Q9HC16; recombinant A3G, ssDNA deamination FAM/TAMRA fluorescence; hit rate 0.28% among 330,000; inhibition, % at 20 µM;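 active = inhibition of at least 40% at 20 µM, with no more than 30% in the related APOBEC3A deaminase screen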;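 also: plate controls were DMSO wells with A3G for no effect and wells lacking A3G enzyme for full effect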
rCAG bind conf – r(CAG) RNA repeat binding, confirmation; shares compounds with rCAG binder; TO-PRO-1 dye displacement fluorescence; inhibition, % at 3 µM; hit rate 70% among 4,300; AID 652065;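 active = inhibition above a per-plate cutoff, the mean inhibition of sample wells plus 3 SD, cut at about 35% in these data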;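 also: loss of TO-PRO-1 fluorescence as compound displaces dye from 1x1 AA loop RNA; 0% = DMSO only wells and 100% = 100 µM mitoxantrone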
DNA CAG counter – counter-screen for rCAG RNA binders: DNA CAG dye complex inhibitors; shares compounds with rCAG binder; d(CAG) DNA oligo TO-PRO-1 dye displacement, fluorescence; inhibition, % at 3 µM; hit rate 94% among 4,300; AID 652068;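 active = inhibition above its plate's cutoff, the mean test-well inhibition plus 3 SD, cut at about 4.8% in these data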;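 also: 0% = DNA dye mix with DMSO and 100% = 100 µM mitoxantrone; hits displace the dye from DNA and so lower well fluorescence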
dCAG dye DR – DNA CAG dye complex inhibition, dose response counter-screen | shares compounds with rCAG binder | DNA CAG/GTC duplex TO-PRO-1 dye displacement fluorescence | IC50, µM | hit rate 20% among 250; in the data active = IC50 below about 10 µM
An asterisk follows results filed as active; ? = inconclusive; . = no result shown. Hits are enriched below; roughly 5.4% of the tested compounds scored in any of these assays.

SMILES | rCAG binder | PHOSPHO1 inh | aDG glyco act | A3A deaminase | ALR H2O2 inh | APOBEC3G inh | rCAG bind conf | DNA CAG counter | others
Cc1[nH]nc2c1C(c1cccc(C(F)(F)F)c1)NC2=O (configuration not stated) | 2 | . | . | . | . | . | . | .
COc1cccc(-n2c(C)cc(/C=C3/C(=N)N4C(=NC3=O)SN=C4S(C)(=O)=O)c2C)c1 | 65* | 6 | 0 | 1 | 97* | -3 | 79* | 50*
S=c1[nH]nc(COc2ccccc2)n1/N=C/c1cccc(Br)c1 | 42* | -12 | 0 | -2 | . | 15 | 44* | 14*
Cc1ccc(S(=O)(=O)N2[C@@H](c3ccc(C#N)cc3)C(C(=O)O)=C[C@H]2CC2CCCC2)cc1 | 69* | . | 0 | 1 | . | 0 | 59* | 25*
Cc1nn(-c2ccccc2)c(Cl)c1/C=C(/CC(=O)O)c1nc2ccccc2s1 | 47* | . | 0 | . | . | . | 36* | 9.8*
CCOC(=O)c1ccc(/C=C2/C=C(c3ccccc3)N(c3ccc(Cl)c(C(=O)O)c3)C2=O)cc1 | 61* | -8 | 0 | 23 | 7 | 9 | 70* | 32*
Cc1ccccc1-c1cc(C(=O)Nc2sc(C(=O)OC(C)C)c(C)c2C#N)c2ccccc2n1 | 47* | 40 | 0 | -2 | -2 | -5 | 62* | 28*
CCCCNS(=O)(=O)/C=C/c1ccccc1CNC(=O)OC(C)(C)C | -2 | . | . | . | . | . | . | .
O=S1(=O)c2ccc(N3CCC[C@@H]3CO)cc2OCCCN1C1CC1 | 6 | . | . | . | . | . | . | .
NC(COCc1ccccc1)c1csc(NC(=O)Nc2cccc(C(F)(F)F)c2)n1 (configuration not stated) | 43* | . | 2 | . | . | . | 30 | 5.1*
Cc1cc(C(=O)CSc2nnnn2C)c(C)n1C1CC1 | 2 | 4 | 0 | -6 | 24 | 29 | . | .
CC(=O)OCCCN1C(=O)c2ccc(Br)cc2C1=O | 2 | 14 | 0 | 0 | 2 | -3 | . | .
O=C(C=Cc1ccco1)c1ccc2ccccc2c1 | 38* | . | 0 | . | . | . | 16 | 10*
N#Cc1c(Cl)c(Cl)c2nnc(-c3ccc(Br)cc3)n2c1Cl | 44* | 19 | . | 1 | 37 | -1 | 40* | 11*
O=C(O)[C@H]1CCCN1C(=O)c1ccccc1N1C(=O)[C@@H]2Cc3c([nH]c4ccccc34)C(c3cccc(Cl)c3)N2C1=O (some centres not stated) | 39* | 18 | 6 | -5 | . | -10 | 65* | 22*
O=C(O)C(Cc1ccccc1)N1C(=O)c2c(Cl)c(Cl)c(Cl)c(Cl)c2C1=O (configuration not stated) | 51* | . | 0 | 1 | -4 | -3 | 53* | 17*
COc1ccc(NC(=O)Nc2nnc(-c3ccncc3)s2)cc1 | 42* | 17 | 0 | 1 | -9 | -6 | 18 | 8.9*
CC(=O)NC(CC(=O)NC1CCCCC1)c1ccccc1 (configuration not stated) | -1 | -9 | 0 | 30 | 0 | -7 | . | .
O=C(NNc1ccccc1)c1ccccc1 | 2 | . | 1 | . | . | . | . | .
O=C1Nc2ccccc2/C1=N/N=C/c1cccc(O)c1 | 8 | 46 | 0 | -5 | . | -7 | . | .
CCOC(=O)[C@]12CCCC=C1N(CCCOC)C(=O)[C@@H]2CC(=O)NCc1ccccc1 | 1 | . | . | . | . | . | . | .
C/C(=N\NC(=O)c1ccccc1O)C1C(=O)c2ccccc2C1=O | 72* | -1 | 0 | 2 | 98* | 2 | 64* | 18*
COC(=O)C1=C(C)N(C)C(=NCc2ccccc2)NC1c1cccc(Cl)c1 (configuration not stated) | 9 | . | . | . | . | . | . | .
CCc1nnc(NS(=O)(=O)c2ccc(N/C=C\C(=O)c3cccc4ccccc34)cc2)s1 | 81* | 1 | 0 | -2 | -24 | -8 | 82* | 54*
